# Experiment: small molecules boosting NK-mediated OVCAR3 lysis – imaging, primary NK cells, calcein-AM imaging, primary screen (AID 1508625);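 note: compound given to NK cells 16 h before adding targets at 1.5 to 1 ratio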;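 for z-score: more negative robust z means stronger NK killing of tumor cells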
# Conditions: OVCAR3 lysis by primary NK cells, at 5 µM; z-score: measured here: robust Z-score, single-point normalisation
SMILES,"corrected activity, negative = more killing",z-score
CC(C(=O)O)N1C(=O)C2C3CCC(C3)C2C1=O (stereo not drawn),1.01%,0.359
c1cncc(CNC23CC4CC(CC(C4)C2)C3)c1,-3.27%,-1.04
COc1ccc(-c2ccc3c(N)c(C(=O)NCc4ccc(C(F)(F)F)cc4)sc3n2)cc1,-1.13%,-0.339
COc1ccccc1C1C(=C(O)c2ccccc2)C(=O)C(=O)N1CC(C)O (stereo not drawn),-4.26%,-1.62
O=C(Nc1ccc(Cc2ccncc2)cc1)C1CCC(N2C(=O)C3CC=CCC3C2=O)CC1 (stereo not drawn),-4.96%,-1.89
CCOc1ccc(N2CC(C(=O)Nc3cc(C)ccn3)CC2=O)cc1 (stereo not drawn),-3.29%,-1.23
CC(=O)c1cccc(NC(=O)C2CCN(C(=O)c3ccc(F)cc3)CC2)c1,-3.29%,-1.22
CCOc1ccccc1C(=O)N1CCN(c2ccccc2OCC)CC1,-2.5%,-1.03
O=C(O)CCn1ncc2ccccc21,-4.13%,-1.31
O=C(CCn1c(=S)[nH]c2ccccc2c1=O)NCCc1ccc(Cl)cc1,-2.39%,-0.633
O=C(COc1ccc(Br)cc1)NCc1ccco1,-0.415%,-0.147
CC1C2CCCN2CCN1Cc1cccc(Oc2ccccc2)c1 (stereo not drawn),-1.23%,-0.537
C=CCn1c2ccccc2c2nnc(SCc3[nH]c(C(=O)OCC)c(C)c3C(C)=O)nc21,-1.4%,-0.435
Cc1ccc(-c2cc(C(=O)NN=Cc3cccnc3)[nH]n2)cc1,-3.53%,-1.54
Cc1c(C(=O)OC(C)C)sc(NC(=O)c2cc3ccccc3c(=O)o2)c1C(=O)OC(C)C,-4.01%,-1.65
Cc1ccc(C)c(C(=O)COC(=O)CNS(=O)(=O)c2ccccc2)c1,-1.55%,-0.589
COCCCNC(=O)c1cc(OC)c(OC)c(OC)c1,-10.8%,-2.27
COc1ccc(C(N)=NOC(=O)CSc2ccccc2)cc1,-1.04%,-0.576
CC(C)c1ccc(CNc2c([N+](=O)[O-])c(=O)oc3ccccc23)cc1,-0.839%,-0.312
COc1ccc(NC(=O)CN(C)S(=O)(=O)c2cccs2)cc1OC,-4.46%,-1.26

SMILES,"corrected activity, negative = more killing",z-score
COCCNC(=O)c1c[nH]c2ccc(S(=O)(=O)Nc3ccc4c(c3)OCCO4)cc2c1=O,-5.25%,-1.29
Cc1ccc(S(=O)(=O)n2nnc3ccccc32)c(C)c1C,-4.06%,-1.51
CC(C)OC(=O)CN1CCCN(S(=O)(=O)c2ccc(F)cc2)CC1,-3.05%,-0.969
CCSc1nnc(NC(=O)CSc2nc3c(c(=O)n2-c2ccccc2OC)SCC3)s1,-4.89%,-1.22
O=C(Nc1ccc2c(c1)OCCO2)c1cc2cc3ccc(Cl)cc3nc2o1,-3.48%,-0.854
FC(F)(F)c1ccc(Oc2cccc(C(F)(F)F)c2)nc1,-1.98%,-1.1
O=C(CCCOc1ccccc1)N1CCN(c2ccccn2)CC1,-1.33%,-0.738
CCOc1cc(C(=S)N2CCCCC2)ccc1OC(=O)c1ccc(OC)cc1,-5.85%,-2.2
CCOc1ccc(S(=O)(=O)NC(C)C)c2cccnc12,-3.65%,-1.16
O=C1C(=O)N(Cc2cccnc2)C(c2ccncc2)C1=C(O)c1ccc(F)cc1 (stereo not drawn),-3.73%,-1.62
COCCNC(=O)c1cc2cc3ccc(Cl)cc3nc2o1,-3.66%,-0.897
COc1ccc(C2=NN(C(=O)c3ccc(Br)o3)C(c3ccc(N(C)C)cc3)C2)cc1OC (stereo not drawn),-3.55%,-1.9
CC1(C(=O)NCC2CCCO2)CCC(=O)N1CCc1ccccc1 (stereo not drawn),-6.77%,-1.92
O=C(Nc1ccccc1C(=O)O)c1cc(S(=O)(=O)Nc2ccc(Br)cc2)ccc1Cl,-14.5%,-3.06
Nc1cc(OC(=O)c2cccs2)nn1S(=O)(=O)c1ccccc1,-4.31%,-1.37
CN1C(=O)C(=O)C(=C(O)c2ccc(Br)cc2)C1c1ccccc1 (stereo not drawn),-1.99%,-0.867
CN(C(=O)c1cnc2n(c1=O)CCS2)c1ccccc1,-7.51%,-2.39
COc1ccc(-n2c(=S)[nH]c3cc(C(=O)N4CCOCC4)ccc3c2=O)cc1,-10.1%,-3.21
CCOc1ccc2nc(SCC(=O)NC3CC3)sc2c1,-5.49%,-1.7
